Calls of active or inactive are those of the source. Unless noted, no rule for the calls is given here.
What was measured:
[1] = A549 cell viability effects, profiling panel, calcein-AM fluorescence, 48 h, basal (AID 1162); settings: higher = more signal; also: test concentration not given here
[2] = adipocyte viability effects, profiling panel, cell-based, 3T3-L1 adipocytes, calcein-AM fluorescence, 48 h, basal (AID 1163); settings: 3T3-L1 adipocytes viability, higher = more signal; also: test concentration not given here
[3] = HepG2 cell viability effects, profiling panel, calcein-AM fluorescence, 48 h, basal (AID 1164); settings: higher = more signal; also: test concentration not given here
[4] = MM1S cell viability effects, profiling panel, calcein-AM fluorescence, 48 h, basal (AID 1165); settings: higher = more signal;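 also: viability of MM1S multiple myeloma cells under basal unstimulated conditions; test concentration not given here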
[5] = basal RPMI8226 viability, no added stimulus, profiling panel, cell-based, calcein-AM fluorescence, 48 h, PK04 Diversity Set (AID 1166); settings: RPMI8226 myeloma viability, higher = more signal;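 also: cells grown under basal conditions without added stimulus; test concentration not given here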
[6] = basal HepG2 mitochondrial membrane potential changes, profiling panel, cell-based, JC-1 fluorescence, 24 h, 100 nL compound (AID 1167); settings: higher = more signal; also: test concentration not given here
[7] = basal 3T3-L1 adipocyte mitochondrial potential changes, profiling panel, cell-based, JC-1 fluorescence, 3T3-L1 adipocytes, 24 h, 100 nL compound (AID 1168); settings: JC-1 mitochondrial fluorescence, higher = more signal, called active from +8 up or from −8 down; also: test concentration not given here
[8] = basal RPMI8226 mitochondrial membrane potential changes, profiling panel, cell-based, JC-1 fluorescence, 24 h, 100 nL compound (AID 1169); settings: RPMI8226 myeloma, JC-1 mitochondrial potential fluorescence, higher = more signal; also: test concentration not given here
[9] = basal MM1S mitochondrial membrane potential changes, profiling panel, cell-based, JC-1 fluorescence, 24 h, 100 nL compound (AID 1170); settings: higher = more signal; also: test concentration not given here
[10] = A549 lung cancer cell viability effects, profiling panel, resazurin fluorescence, 24 h, PK04 Diversity Set (AID 1171); settings: higher = more signal, called active from +8 up or from −8 down; also: test concentration not given here
[11] = HepG2 liver cancer cell viability effects, profiling panel, resazurin fluorescence, 24 h, PK04 Diversity Set (AID 1172); settings: higher = more signal; also: test concentration not given here
[12] = basal S. cerevisiae growth modulation, no modifier, primary screen, OD600, strain BY4716, 24 h, basal condition (AID 1173); settings: OD600, 24 h, higher = more signal, called active from +8 up or from −8 down
[13] = MM1S myeloma cell viability, profiling panel, resazurin fluorescence, basal, 24 h, PK04 Diversity Set (AID 1174); settings: higher = more signal, called active from +8 up or from −8 down;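 also: MM1S multiple myeloma cell line; test concentration not given here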
[14] = molecular target: Dihydroorotate dehydrogenase (quinone), mitochondrial (Plasmodium falciparum (isolate 3D7)) (UniProt Q08210); assay: PfDHODH enzyme inhibitors, primary screen, biochemical, C-terminal His tag, absorbance 600 nm (AID 1175); settings: DCIP absorbance 600 nm, higher = more signal, called active from +8 up or from −8 down;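 also: recombinant parasite enzyme with a five histidine tag at its C terminus; test concentration not given here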
[15] = P. aeruginosa biofilm formation inhibitors, primary screen, strain PAO1, LB-PBS medium, absorbance 600 nm (AID 1176); also: test concentration not given here; settings: P. aeruginosa PAO1 growth/biofilm, A600, 12 h; higher = more signal
[16] = S. cerevisiae RM11-1a growth modifiers, primary screen, strain RM11-1a, OD600, basal, 24 h (AID 1177); settings: OD600, 24 h, higher = more signal, called active from +8 up or from −8 down;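 also: cultures grown under basal conditions with no added stressor; test concentration not given here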
[17] = E. coli acrAB mutant growth effects, primary screen, E. coli filamentation inducers, strain DRC39, OD650, 24 h (AID 1178); settings: higher = more signal, called active from +8 up or from −8 down;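 also: growth measured as culture turbidity by optical density at 650 nm; test concentration not given here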
[18] = E. coli acrAB mutant growth effects, primary screen, E. coli filamentation inducers, strain DRC39, OD650, 48 h (AID 1179);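 also: screen aims at cell division blockers that make cells filament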; settings: E. coli DRC39 delta-acrAB growth, higher = more signal, called active from +8 up or from −8 down
[19] = RPMI8226 myeloma cell viability, profiling panel, resazurin fluorescence, basal, 24 h, PK04 Diversity Set (AID 1180); settings: higher = more signal;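 also: RPMI8826 multiple myeloma cell line at 5000 cells per well; test concentration not given here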
[20] = molecular target: E3 ubiquitin-protein ligase XIAP (Homo sapiens) (UniProt P98170); assay: XIAP binders, primary screen, biophysical, small-molecule microarray, fluorescence 635 nm (AID 1181); settings: small-molecule microarray binding, higher = more signal;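 also: score merges 667 nm emission and signal to noise over triplicate slides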
Sequence of E3 ubiquitin-protein ligase XIAP (Homo sapiens) (P98170 whole entry, looked up): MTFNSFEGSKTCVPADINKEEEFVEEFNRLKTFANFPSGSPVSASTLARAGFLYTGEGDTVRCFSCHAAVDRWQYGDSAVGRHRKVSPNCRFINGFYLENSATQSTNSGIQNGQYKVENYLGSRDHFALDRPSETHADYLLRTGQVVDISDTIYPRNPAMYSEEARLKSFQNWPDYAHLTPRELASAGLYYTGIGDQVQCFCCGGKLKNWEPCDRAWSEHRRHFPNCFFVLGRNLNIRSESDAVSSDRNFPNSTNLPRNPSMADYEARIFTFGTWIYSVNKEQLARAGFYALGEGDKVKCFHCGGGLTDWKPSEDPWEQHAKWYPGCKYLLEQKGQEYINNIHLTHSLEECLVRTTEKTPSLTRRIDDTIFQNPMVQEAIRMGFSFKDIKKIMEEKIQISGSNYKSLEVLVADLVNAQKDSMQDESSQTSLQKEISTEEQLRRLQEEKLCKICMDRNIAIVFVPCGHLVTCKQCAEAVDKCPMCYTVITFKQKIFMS

Sequence of Dihydroorotate dehydrogenase (quinone), mitochondrial (Plasmodium falciparum (isolate 3D7)) (Q08210 whole entry, looked up): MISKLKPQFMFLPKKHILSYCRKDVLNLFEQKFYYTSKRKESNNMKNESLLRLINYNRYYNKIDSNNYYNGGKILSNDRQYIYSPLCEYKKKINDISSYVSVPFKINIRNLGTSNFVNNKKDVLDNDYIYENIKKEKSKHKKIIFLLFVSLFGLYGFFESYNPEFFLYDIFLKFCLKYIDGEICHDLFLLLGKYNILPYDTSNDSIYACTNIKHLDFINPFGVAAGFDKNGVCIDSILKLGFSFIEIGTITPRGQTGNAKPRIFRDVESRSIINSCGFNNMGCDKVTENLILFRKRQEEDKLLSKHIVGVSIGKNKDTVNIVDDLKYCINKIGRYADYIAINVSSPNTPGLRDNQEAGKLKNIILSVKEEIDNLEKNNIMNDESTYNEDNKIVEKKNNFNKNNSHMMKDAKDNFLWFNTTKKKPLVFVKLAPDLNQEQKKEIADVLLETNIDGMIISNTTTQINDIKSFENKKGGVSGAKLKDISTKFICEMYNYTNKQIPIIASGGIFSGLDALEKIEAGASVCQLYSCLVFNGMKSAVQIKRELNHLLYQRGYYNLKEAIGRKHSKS

Row | Compound | z-score [1] | z-score [2] | z-score [3] | z-score [4] | z-score [5] | z-score [6] | z-score [7] | z-score [8] | z-score [9] | z-score [10] | z-score [11] | z-score [12] | z-score [13] | composite z-score [14] | z-score [15] | z-score [16] | z-score [17] | z-score [18] | z-score [19] | composite z-score [20]
1 | O=C1[C@H]2[C@H]3[C@H](O)[C@H](O)CC(=NOC[C@@H](O)COCc4ccco4)[C@H]3CC[C@H]2C(=O)N1Cc1ccccc1 | 0.172 | 0.194 | -1.46 | 0.455 | -2.06 | 0.176 | -0.161 (inactive) | 0.714 | -0.441 | 0.968 (inactive) | 1.57 | -1.34 (inactive) | 0.737 (inactive) | -0.336 (inactive) | 0.377 (inactive) | -1.36 (inactive) | -0.194 (inactive) | -0.22 (inactive) | 1.1 | -0.0749
2 | CCOC(=O)[C@H](Cc1ccccc1)NC(=O)CCC1CC(OC(=O)NCCc2ccc(F)cc2)CC2(CCCC(COC(=O)NCCc3ccc(Cl)cc3)O2)O1 (stereo not given in full) | -0.648 | -0.224 | -0.44 | -1.91 | -1.94 | -0.0496 | -0.305 (inactive) | 0.158 | -0.56 | 0.0031 (inactive) | 0.072 | -0.0784 (inactive) | 0.231 (inactive) | -0.161 (inactive) | -0.0569 (inactive) | 0.809 (inactive) | 0.869 (inactive) | 0.721 (inactive) | 0.28 | -0.0177
3 | Cn1c(=O)n2n(c1=O)[C@H]1[C@H](O)[C@@H]3O[C@@H]3C(=O)[C@H]1CC2 | 0.365 | -0.137 | 0.902 | -0.382 | 0.308 | 0.45 | 0.194 (inactive) | 0.731 | 0.0623 | -0.495 (inactive) | -0.12 | 0.243 (inactive) | -0.871 (inactive) | 0.438 (inactive) | -0.343 (inactive) | 0.723 (inactive) | 0.463 (inactive) | 0.166 (inactive) | -0.52 | 0.0799
4 | O=C1[C@H]2[C@H]3[C@H](O)[C@H](O)CC(=NOCc4ccccc4)[C@@H]3CC[C@H]2C(=O)N1C[C@@H]1CCCO1 | -0.0287 | -0.444 | -0.581 | 0.229 | -0.812 | -1.01 | 0.577 (inactive) | -0.944 | -0.28 | 0.232 (inactive) | 0.0577 | -0.321 (inactive) | 0.161 (inactive) | -0.0256 (inactive) | 0.611 (inactive) | -0.447 (inactive) | -0.242 (inactive) | 0.403 (inactive) | 0.278 | -0.211
5 | C[C@H]1CC[C@H]2C(=O)OC(CO)CN2[C@@H]1c1ccc(Br)cc1 (stereo not given in full) | 0.228 | 0.764 | -0.592 | -2.22 | 0.0966 | 0.292 | -0.18 (inactive) | 0.859 | 0.23 | 0.746 (inactive) | 0.228 | -1.23 (inactive) | -0.0363 (inactive) | -0.0747 (inactive) | 0.967 (inactive) | -0.373 (inactive) | -0.472 (inactive) | -0.304 (inactive) | 0.979 | 0.213
6 | C#CCCCON=C1C[C@@H](O)[C@@H](O)[C@@H]2[C@@H]3C(=O)N(Cc4ccccc4)C(=O)[C@@H]3CC[C@@H]12 | 0.307 | -0.198 | -0.732 | -0.488 | 0.199 | 0.793 | 0.89 (inactive) | -0.323 | -0.467 | 0.37 (inactive) | 0.71 | -0.878 (inactive) | 0.736 (inactive) | -1.23 (inactive) | -0.601 (inactive) | -0.0952 (inactive) | 0.777 (inactive) | 1.2 (inactive) | 0.886 | -0.267
7 | COC(=O)[C@@H]1CC[C@H](C)[C@@H](c2ccc(C)cc2)N1C(=O)c1ccc(C=NOC[C@@H](C)[C@H](OCc2ccccc2)C(C)C)cc1 | 0.188 | 0.903 | 2.13 | -0.168 | -0.0791 | 1.6 | -0.483 (inactive) | -0.998 | -1.01 | -1.19 (inactive) | -0.625 | -2.56 (inactive) | -0.795 (inactive) | -0.869 (inactive) | -1.16 (inactive) | -2.18 (inactive) | 0.413 (inactive) | -1.07 (inactive) | -0.987 | -0.135
8 | COC(=O)[C@@H]1CC[C@@H](C)[C@H](c2ccc(Br)cc2)N1 | 0.376 | 0.931 | 0.232 | -0.749 | 0.628 | 0.307 | -0.00943 (inactive) | 0.273 | 1.23 | 0.316 (inactive) | 0.0869 | -0.176 (inactive) | -0.0484 (inactive) | -0.275 (inactive) | 0.766 (inactive) | -0.0446 (inactive) | -0.234 (inactive) | -0.0612 (inactive) | 0.429 | 0.0548
9 | CCOC(=O)CCN1C(=O)[C@H]2[C@H]3[C@H](O)[C@H](O)CC(=NNC(=O)OCc4ccccc4)[C@@H]3CC[C@H]2C1=O | -0.0996 | 0.902 | 0.554 | 0.457 | -0.359 | -0.398 | -0.773 (inactive) | 0.279 | -0.614 | -0.744 (inactive) | -0.921 | 0.192 (inactive) | -0.931 (inactive) | 0.203 (inactive) | -0.331 (inactive) | 0.116 (inactive) | 0.655 (inactive) | 0.84 (inactive) | -0.663 | 0.154
